ANO1 activ – TMEM16A chloride channel activators or potentiators, primary screen, cell-based, HTS; AID 623877, 2012; 340,000 tested, 0.3% active; B-score at 10 µM; Anoctamin-1 (Mus musculus), Q8BHY3; HEK293 TMEM16A/YFP-H148Q/I152L, iodide quench fluorescence; stronger effect = lower value;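 active = fluorescence-ratio B-score plate-corrected deviation score at least 3 library SD below zero, with starting fluorescence score within 5 deviations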;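 note: channel opened by trigger with iodide after compound preincubation; score built on the fluorescence ratio of max minus min over baseline; more negative score means more quench and so TMEM16A activation or potentiation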
KCNK9 block – KCNK9 potassium channel inhibitors, primary screen, HEK293 cells, thallium flux; 310,000 tested, 1.2% active; AID 488922, 2010; Potassium channel subfamily K member 9 (Homo sapiens), Q9NPC2; FluxOR thallium flux fluorescence; stronger effect = lower value; B-score at 10 µM;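 active = ratio B-score over 3 SD below the library mean, with starting fluorescence within 5 SD of its mean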;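 note: negative B-score means less thallium flux so channel inhibition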
Target sequence (Q9NPC2 whole entry, looked up): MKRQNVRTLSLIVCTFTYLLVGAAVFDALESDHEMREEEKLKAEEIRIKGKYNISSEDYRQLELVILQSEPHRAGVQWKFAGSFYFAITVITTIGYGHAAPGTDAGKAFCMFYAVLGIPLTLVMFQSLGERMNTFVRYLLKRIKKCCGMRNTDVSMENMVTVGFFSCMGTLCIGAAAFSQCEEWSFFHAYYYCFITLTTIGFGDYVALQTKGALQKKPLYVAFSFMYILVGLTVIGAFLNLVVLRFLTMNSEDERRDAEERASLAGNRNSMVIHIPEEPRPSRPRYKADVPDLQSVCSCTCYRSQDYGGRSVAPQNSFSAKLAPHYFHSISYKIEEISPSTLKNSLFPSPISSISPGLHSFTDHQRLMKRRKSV
ANO1 block – TMEM16A chloride channel inhibitors, primary screen, cell-based, HTS | Anoctamin-1 (Mus musculus), Q8BHY3 | HEK293 TMEM16A/YFP iodide influx fluorescence, ionomycin | 310,000 tested, 1.2% active | normalized B-score (activity score, 25-100; higher = stronger inhibition) at 10 µM;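 active = ratio plate-corrected score three or more library SD toward inhibition, starting fluorescence score within five deviations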;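 note: score derived from kinetic fluorescence span divided by baseline fluorescence per well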
KCNK3 block – human KCNK3 channel inhibitors, primary screen, CHO cells, FluxOR thallium flux, B-score | FluxOR fluorescence; stronger effect = lower value | B-score at 10 µM | 340,000 tested, 0.84% active;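 active = B-score under library mean minus 4 SD, starting fluorescence ratio at most library mean plus 5 SD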;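 note: more negative B-score means stronger inhibition of thallium flux through KCNK3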
Kir21 block – inhibitors of mouse Kir2.1 inward-rectifier potassium channel. 310,000 tested, 0.85% active. HEK293-Kir2.1, FluxOR thallium flux fluorescence; stronger effect = lower value. AID 1672, 2009. B-score at 10 µM;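 active = fluorescence ratio B-score at or below minus 3 SD of library scores, with starting-brightness B-score within 2 SD, cut at about -4.2 in these data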;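 note: channel flux triggered by added potassium and thallium sulfate stimulus; B-score of peak minus minimum fluorescence over baseline after thallium stimulus; more negative B-score means stronger Kir2.1 block with less thallium influx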
KCNK9 block conf – KCNK9 potassium channel inhibitors, confirmation, HEK293 cells, thallium flux, duplicate; inhibition, % at 10 µM; FluxOR thallium flux fluorescence; 4,900 tested, 43% active; shares compounds with KCNK9 block;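 active = thallium signal inhibited by more than 5 SD of the compound-free buffer control wells, on both duplicate plates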;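 note: 0% = assay buffer control wells without compound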
Kir2-1 spec – mouse Kir2.1 channel inhibition, confirmation, selectivity assay for KCNK9 modulator project, cell-based, HEK293, thallium flux; shares compounds with KCNK9 block; Kir2.1 cells, FluxOR thallium flux fluorescence; inhibition, % at 10 µM; 4,900 tested, 4% active;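 active = thallium signal drop more than 5 SD beyond the mean of the no-compound control wells, seen in both duplicate plates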;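 note: signal is fluorescence rise after thallium addition divided by baseline fluorescence; plate controls were assay buffer only for no effect and full block by chlorpromazine control for full effect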
HEK293 Tl ctr – thallium flux in non-induced HEK293 cells, confirmation, counter-screen for KCNK9 inhibitor project, cell-based, second counter screen, non-induced KCNK9-HEK293; 4,900 tested, 40% active; FluxOR thallium flux; inhibition, % at 10 µM; shares compounds with KCNK9 block;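 active = thallium signal drop beyond 5 SD of the untreated control mean, on both duplicate plates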;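 note: plate controls were buffer only IC0 wells for no effect and SID17386958 at its maximal inhibitory level for full effect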
Starred values were filed as active, the others as inactive; i = inactive; x = not tested or not shown. A selection: hits, their analogues and other compounds. The true share with any hit is near 3.5%.

SMILES | ANO1 activ | KCNK9 block | ANO1 block | KCNK3 block | Kir21 block | KCNK9 block conf | Kir2-1 spec | HEK293 Tl ctr
O=C(O)c1cccc(N2C(=O)C3C4C=CC(C4=C(c4ccccc4)c4ccccc4)C3C2=O)c1 (configuration not stated) | i | i | i | i | 1.36 | i | i | i
Cn1cnc(S(=O)(=O)Nc2ccc(Cl)c(C(F)(F)F)c2)c1 | i | i | i | i | 2.17 | x | x | x
COc1ccc(CNC(=O)C(C)Cc2ccccc2)cc1O (configuration not stated) | i | i | i | i | -0.09 | x | x | x
O=[N+]([O-])c1cc(Cl)ccc1N1CCN(c2cccc(C(F)(F)F)c2)CC1 | i | -11.8* | i | i | -0.7 | 75.0%* | i | 51.0%*
Cc1ccc2c(c1)N(CCC(=O)NC1CCCCC1C)C(=O)CO2 (configuration not stated) | i | i | i | i | 0.31 | i | i | i
CCC(C)(C)NC(=O)Cn1c(-c2ccc(C)cc2)noc1=O | i | i | i | i | 0.04 | x | x | x
O=c1c2sccc2nc(SCc2ccc([N+](=O)[O-])cc2)n1Cc1ccccn1 | i | -9.57* | i | i | -1.57 | 74.0%* | i | 27.5%*
CC(C)Cn1nc(C(=O)NCc2ccccc2CN2CCCC2)c2ccccc2c1=O | i | x | x | i | x | x | x | x
CCC1=C(OC(=O)N(CC)CC)N2C(=O)OC(=NCCc3c[nH]c4ccccc34)[C@]2(Cc2ccccc2)[C@H]2C1=CC[C@H]1C(=O)N(CC(=O)OC)C(=O)[C@H]12 | i | i | i | i | -0.45 | x | x | x
Cn1c(Oc2ccc(F)cc2F)c(C=O)c2ccccc21 | i | i | i | i | -1.01 | x | x | x
CC1Cc2ccccc2N1C(=O)CN1CCc2ccccc2C1 (configuration not stated) | i | i | i | i | -0.36 | i | i | i
COC(=O)c1sc(-c2ccccc2)cc1NC(=O)C1CC1 | i | i | i | i | -0.13 | x | x | x
O=C(CN(Cc1ccc(F)cc1)C(=O)CCC(=O)Nc1ccccn1)NCCc1ccccc1 | i | i | i | i | -0.66 | x | x | x
CC(C)COC(=O)Cn1cnc2ccc(Br)cc2c1=O | i | i | i | i | 2.55 | x | x | x
CC[C@@H]1CC=C[C@H]2[C@H]1C(=O)N(Cc1ccccc1)[C@H]2c1ccc(C(F)(F)F)cc1 | i | -8.45* | i | i | 0.6 | 50.5%* | i | 47.5%*
Cc1cccc(NC(=S)NC(=O)c2ccc(-c3ccccc3)cc2)n1 | i | -11.4* | i | i | -0.18 | i | i | i
CCCC1(c2ccccc2)NC(=O)N(CC(=O)Nc2cc(C)on2)C1=O (configuration not stated) | i | i | i | i | 2.43 | x | x | x
O=C1C2CC=CCC2C(=O)N1c1ccc(NCCc2ccc(Cl)cc2)c([N+](=O)[O-])c1 (configuration not stated) | i | i | i | i | 0.22 | x | x | x
OC(CSc1c(Cl)cccc1Cl)CN1CCN(c2ccccc2F)CC1 (configuration not stated) | i | i | i | i | -0.01 | i | i | i
O=C(Nc1ccccc1)OC1CCCCc2cccnc21 (configuration not stated) | i | i | i | i | -1.26 | i | i | 28.5%*

Screening data from PubChem.
